Test results: the supplement of paper PMC7530171
Counter-ions that a name gives are not always drawn. ± gives the standard deviation.

What follows are molecules tested on THP-1 macrophages infected with Mycobacterium tuberculosis H37Rv (assay: intracellular M.tb growth inhibition relative to DMSO (0) and 4 uM bedaquiline (100); higher = stronger inhibition of intracellular bacterial growth). Details: 10 µM; 4 days.
Description: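 OICR kinase inhibitor library screened in duplicate at 10 uM against THP-1 macrophages (PMA-differentiated) infected with M. tuberculosis H37Rv-pTEC27 (tdTomato RFP), 4 days at 37 C. Rows with complete host cell loss (placeholder inhibition 0, cell loss 100) were removed.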

| SMILES | intracellular M.tb growth inhibition [%] |
| --- | --- |
| COc1cc(SC)ccc1C(=O)N1CCC(Cc2ccccc2)CC1 | 41.8 ± 12 |
| Cc1cccc(-c2[nH]c(C(C)(C)C)nc2-c2ccc3c(c2)OCO3)n1 | -67.3 ± 53 |
| O=C(Nc1cccc(Cl)c1)Nc1ncc(CCNc2ncnc3ccsc23)s1 | -53.6 ± 76 |
| C/C(=N\N=C(N)N)c1ccc(NC(=O)Nc2ccc(/C(C)=N/N=C(N)N)cc2)cc1 | 63.3 ± 10 |
| Cc1ccccc1C(=O)c1ccc(Nc2ccc(Br)cc2N)cc1Cl | 20.1 ± 14 |
| Cc1cc(F)c(Nc2ncnc3cc(OCc4ccccc4)ccc23)cc1O | 38.8 ± 33 |
| COc1cc(CCc2cc(NC(=O)c3ccc(N4CC(C)NC(C)C4)cc3)n[nH]2)cc(OC)c1 (stereo not given) | -216 ± 180 |
| FC(F)c1nc2ccccc2n1-c1nc(N2CCOCC2)nc(N2CCOCC2)n1 | -26.3 ± 5.5 |
| O=c1cc(N2CCOCC2)oc2c1ccc1ccccc12 | 19.8 ± 4.3 |
| O=C(O)c1ccc2c3c1cccc3c(=O)n1c3ccccc3nc21 [STO-609 acetic acid] | -29.1 ± 36 |
| Nc1ccc(C(=O)Nc2cccc(-c3nc(N4CCOCC4)c4oc5ncccc5c4n3)c2)cn1 | 17.6 ± 65 |
| OCCn1cc(-c2ccc3c(c2)CC/C3=N\O)c(-c2ccncc2)n1 | -91.1 ± 160 |
| COc1cc(Nc2ncc(F)c(Nc3ccc4c(n3)N(COP(=O)(O)O)C(=O)C(C)(C)O4)n2)cc(OC)c1OC | 11 ± 16 |
| Cn1cncc1[C@@](N)(c1ccc(Cl)cc1)c1ccc2c(c1)c(-c1cccc(Cl)c1)cc(=O)n2C [Tipifarnib] | 3.85 ± 56 |
| CCc1cc(Nc2nccc(-c3c(-c4ccc(OC)c(C(=O)Nc5c(F)cccc5F)c4)nc4ccccn34)n2)c(OC)cc1N1CCC(N2CCN(S(C)(=O)=O)CC2)CC1 | -49.9 ± 68 |
| COc1nccc(-c2c(-c3ccc(F)cc3)ncn2C2CCNCC2)n1 | -58.3 ± 93 |
| Nc1[nH]nc2nc3ccccc3nc12 | 0.53 ± 68 |
| N#C/C(=C(/N)Sc1ccc(N)cc1)c1ccccc1C(F)(F)F | 5.44 ± 36 |
| O=S(=O)(c1cccc2cnccc12)N1CCCNCC1 [Fasudil HCl] | 6.96 ± 7.6 |
| Cc1nc(Nc2ncc(C(=O)Nc3c(C)cccc3Cl)s2)cc(N2CCN(CCO)CC2)n1 [Dasatinib] | 47.9 ± 35 |

| SMILES | intracellular M.tb growth inhibition [%] |
| --- | --- |
| Nc1ncnc(Nc2ccc(OCc3ccccc3)c(Cl)c2)c1/C=N/OCCN1CCOCC1 | 55.9 ± 12 |
| N#Cc1c(-c2ccccc2)cc(-c2cc(Br)ccc2O)[nH]c1=O | 19.8 ± 17 |
| CN(C)c1cc2c(Nc3ccc4c(cnn4Cc4ccccc4)c3)ncnc2cn1 | 43.5 ± 9.2 |
| O=c1c(O)c(-c2ccc(O)c(O)c2)oc2cc(O)cc(O)c12 [Quercetin] | -5.54 ± 46 |
| CN(C)CCOc1cc(-c2cn[nH]c2)ccc1NC(=O)C1COc2ccccc2O1 (stereo not given) | -97.9 ± 79 |
| Cc1ccc(S(=O)(=O)Nc2nc3ccccc3nc2Nc2ccc3nsnc3c2)cc1 | -56.4 ± 99 |
| Nc1nc(Nc2ccc(S(N)(=O)=O)cc2)nn1C(=S)Nc1c(F)cccc1F [Cdk1/2 Inhibitor III] | -193 ± 240 |
| Cn1cnc2c(F)c(Nc3ccc(Br)cc3Cl)c(C(=O)NOCCO)cc21 | 6.79 ± 5.7 |
| CO[C@H]1C[C@@H]2CC[C@@H](C)[C@@](O)(O2)C(=O)C(=O)N2CCCC[C@H]2C(=O)O[C@H]([C@H](C)C[C@@H]2CC[C@@H](OC(=O)C(C)(CO)CO)[C@H](OC)C2)CC(=O)[C@H](C)/C=C(\C)[C@@H](O)[C@@H](OC)C(=O)[C@H](C)C[C@H](C)/C=C/C=C/C=C/1C [Temsirolimus] | -22.8 ± 24 |
| Nc1ncnc2c1c(-c1cccc(OCc3ccccc3)c1)cn2C1CC(CN2CCC2)C1 (stereo not given) | -22.8 ± 12 |
| CC(C)(C)n1nc(-c2cccc3ccccc23)c2c(N)ncnc21 [1-Naphthyl PP1] | 21.2 ± 3.2 |
| Cc1cc(C(C)Nc2ccccc2)c2nc(N3CCOCC3)cc(=O)n2c1 (stereo not given) | -38.7 ± 24 |
| COc1cc2c(cc1OC)-c1[nH]nc(Nc3cccc(F)c3)c1C2 | 62.2 ± 12 |
| C[C@@]1(C(=O)Nc2ccc(F)nc2)CCCN1c1nc(Nc2cc(C3CC3)n[nH]2)c2cccn2n1 | -265 ± 70 |
| O=C(NOCC1CC1)c1cc(Br)c(F)c(F)c1Nc1ccc(I)cc1Cl | 59.8 ± 16 |
| NS(=O)(=O)c1ccc(Nc2nc(OCC3CCCCC3)c3[nH]cnc3n2)cc1 | 15.4 ± 41 |
| N#CC[C@H](C1CCCC1)n1cc(-c2ncnc3[nH]ccc23)cn1 | -157 ± 220 |
| Cc1cc(C(=O)Nc2cc(Nc3ccc4c(/C=C/c5ccccn5)n[nH]c4c3)ccc2F)n(C)n1 | -16.4 ± 71 |
| O=C(Nc1cccc(Nc2ncc(Br)c(NCCc3cnc[nH]3)n2)c1)N1CCCC1 | -256 ± 330 |
| Cc1csc(-c2nnc(Nc3ccc(Oc4ncccc4-c4ccnc(N)n4)cc3)c3ccccc23)c1 | 126 ± 190 |
